Results on 39 sequences are retold here after the OligoGym collection.
Further: reference of the scale not given here.

One experiment has as its target GRIA1. The experiment can be described thus: pooled miR-30 sensor sort-seq; sequence = guide strand. Particulars: shRNA.
The sequence AAATCTATAACTTCTTCCCGGA came in with a sensor-assay potency score (higher = more potent) of 0.0312.

Consider TCCATCACTGACAATCTCCAGA, for which the sensor-assay potency score (higher = more potent) was -1.21.

TTTCTGTCTGCTTCGCTAGGTC showed a sensor-assay potency score (higher = more potent) of -0.0532.

The sequence TTGACTGCTGTCACCTGCCAGT yielded a sensor-assay potency score (higher = more potent) of -0.603.

As for TATCGTACCACCATTTGCTTTT, the sensor-assay potency score (higher = more potent) is -0.245.

TTTCTCATTAAACTGCACGTTT: the sensor-assay potency score (higher = more potent) is -0.314.

On to TTCTCTAGCTTTATAATCTGGC, for which the sensor-assay potency score (higher = more potent) is -0.406.

Consider TATAACTTCTTCCCGGACCAAA, for which the sensor-assay potency score (higher = more potent) is -1.38.

With TTATCGTACCACCATTTGCTTT, the sensor-assay potency score (higher = more potent) is -1.73.

Sequence TAAACCTTCAAATCGCACCTGC gave a sensor-assay potency score (higher = more potent) of 0.232.

On to TTGTCTTGTCCTTACTTCCGGA, for which the sensor-assay potency score (higher = more potent) was -0.41.

The sequence TTTGTTTAAGTCAATGTCCATG gave a sensor-assay potency score (higher = more potent) of -1.06.

The target of the next experiment is GRIK2. Described as above. Particulars: shRNA.
Take TTGTCCATTGGCATCATCCTGG: the sensor-assay potency score (higher = more potent) was -0.234.

The sequence TTTGTTTAGCTAAATCATCAGC yielded a sensor-assay potency score (higher = more potent) of -0.527.

For the sequence TTTATGTCGATTACACTGCAAG, the sensor-assay potency score (higher = more potent) was -0.937.

TTTGTTGTCTGACACCTGGTGC: the sensor-assay potency score (higher = more potent) was 0.0104.

TTCTTCATTACTTTTGACCAGC registered a sensor-assay potency score (higher = more potent) of -0.437.

Take TACACTGCAAGGAACTGACTGT: the sensor-assay potency score (higher = more potent) is 0.034.

TACTGCTCCATATTCTATCTTG gave a sensor-assay potency score (higher = more potent) of -0.199.

TTGACCAGCACTGACTGCCTTC came in with a sensor-assay potency score (higher = more potent) of -0.29.

Regarding TAGAGCAGCATCAGTCGTCATA, the sensor-assay potency score (higher = more potent) was -0.889.

In turn, TTAATTAGACTCATAAAGCGGG yielded a sensor-assay potency score (higher = more potent) of 0.186.

On to TTGAGTCGAAGATTATACCTTG, for which the sensor-assay potency score (higher = more potent) came out at 0.358.

Sequence TCGAACATAGGTAATAGCCAGT displayed a sensor-assay potency score (higher = more potent) of -0.567.

For the next experiment, the target named is GRIPAP1. The experiment is described as above. Particulars: shRNA.
For TTCCTTGCTGAACTCGGCCATT, the sensor-assay potency score (higher = more potent) was -1.52.

As for TTTGCTGAACTCCTTATCCAAG, the sensor-assay potency score (higher = more potent) was -1.41.

TTCCTGTGCATCTGCACTCTGG registered a sensor-assay potency score (higher = more potent) of -1.21.

For TATTTCTTGAAGTTGTTCCAGC, the sensor-assay potency score (higher = more potent) was -0.115.

TTGAAGTTCTTCCACTGTCTGC displayed a sensor-assay potency score (higher = more potent) of -0.043.

TTCTTGAAGTTGTTCCAGCAGT: the sensor-assay potency score (higher = more potent) was -0.658.

For the sequence TTCTTTTTCAGTTTCTCGGAGA, the sensor-assay potency score (higher = more potent) is -0.31.

TTGTGATCAGCTTCCTTCCGTT: the sensor-assay potency score (higher = more potent) was -0.347.

For TTGCTGGTTCTCTTGCTCCAGC, the sensor-assay potency score (higher = more potent) is -0.982.

TTTCTTTTTCAGTTTCTCGGAG displayed a sensor-assay potency score (higher = more potent) of -0.138.

Regarding TTTGTGATCAGCTTCCTTCCGT, the sensor-assay potency score (higher = more potent) was determined as 0.395.

As to TTCCATTGCTAGCTCATCCAGC, the sensor-assay potency score (higher = more potent) is -0.174.

A further experiment has as its target GRK1. The description is as above. As to conditions: shRNA.
With TTGTTCTCCACCTTCTCTCCAC, the sensor-assay potency score (higher = more potent) is -0.0458.

Regarding TTAAACTTCGCCACTATCCCCT, the sensor-assay potency score (higher = more potent) came out at 0.34.

TTCTTGTTCAGCTTCTTGCAGG gave a sensor-assay potency score (higher = more potent) of -0.533.
